Cruzain inh noDet: blocks cruzain activity in detergent-free assay | P25779 | purified cruzain, Z-FR-AMC fluorescence, no detergent | Potency, µM, for inactives: max response, negative = inhibition, most hits filed as inhibitors | 200,000 tested, 2.3% active;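 also: plate controls were enzyme without inhibitor for no effect and buffer without enzyme for full effect; nearly all actives have a fitted effect of over 40% in size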
Target sequence (P25779 123-467 limits assumed): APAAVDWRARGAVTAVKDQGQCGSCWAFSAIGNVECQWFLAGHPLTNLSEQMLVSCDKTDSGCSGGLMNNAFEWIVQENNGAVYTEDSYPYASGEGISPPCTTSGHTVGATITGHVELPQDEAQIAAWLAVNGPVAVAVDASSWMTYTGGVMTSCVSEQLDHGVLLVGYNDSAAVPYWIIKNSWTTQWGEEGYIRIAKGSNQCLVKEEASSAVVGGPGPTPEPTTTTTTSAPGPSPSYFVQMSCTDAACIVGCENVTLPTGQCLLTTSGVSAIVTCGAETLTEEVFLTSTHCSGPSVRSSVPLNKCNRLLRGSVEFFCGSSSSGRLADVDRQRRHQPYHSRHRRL
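Detergent-free condition (0.00005% Triton X-100) in acetate buffer pH 5.5 with DTT. 1.5 nM enzyme and compound were pre-mixed 15 min, then 2 uM Z-FR-AMC substrate added; reaction progress from fluorescence change between first and third reads (60 s).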
Cruzain Triton: blocks cruzain activity in presence of Triton detergent; P25779; purified cruzain, Z-FR-AMC fluorescence, 0.01% Triton; Potency, µM, inactives show max response, negative = inhibition, most hits filed as inhibitors; 200,000 tested, 0.43% active;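 also: plate controls were neutral wells for no effect and buffer without enzyme for full effect; nearly all actives have a fitted effect of over 40% in size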
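Enzyme 1.5 nM, Z-FR-AMC 2 uM, NaOAc 100 mM pH 5.5, DTT 5 mM, Triton X-100 0.01%; 15 min RT compound preincubation; kinetic ex360/em450, 60 s delta.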
* = called active by the depositor; ? = inconclusive. An excerpt weighted towards active compounds, which were near 2.4% of everything screened. Calls follow the shape of the dose curve; as a rule, active = well fitted curve in the direction sought with a large enough effect; inconclusive = small, poorly fitted or top-dose-only effect, or another doubt; inactive = no such curve, though single readings can be large; an effect the other way counts as inactive or inconclusive. Potency is read from the fitted curve at half-maximal effect.

SMILES | Cruzain inh noDet | Cruzain Triton
Cc1nc(N)sc1-c1csc(Nc2ccccc2)n1 | 12.6µM* | 25.1µM*
Cc1ccc(-n2ncc3c(NCCC4=CCCCC4)ncnc32)cc1 | -16.5% | 1.3%
O=C(CSc1nc2c(oc3ccccc32)c(=O)n1-c1ccccc1F)Nc1ccccc1 | -25.2% | -1.3%
O=c1oc2ccc(Br)cc2cc1-c1csc(-c2ccccc2)n1 | -4.6% | 1.5%
COc1ccc(C2=NN(C(=O)CSc3nc4ccccc4s3)C(c3ccc(OC)cc3)C2)cc1 (stereo not drawn) | ? | -2.8%
Cc1cc(NC(=O)CSc2nc3cc(Cl)ccc3s2)no1 | 10µM* | 1.4%
CCC(=O)N1CCc2cc(CNS(=O)(=O)c3ccc(CC(C)C)cc3)ccc21 | 10.0% | -4.2%
COc1ccccc1NC(=O)c1ccc(NC(=O)COC(=O)CC(NC(=O)c2ccccc2Cl)c2ccccc2)cc1 (stereo not drawn) | 20µM* | -5.9%
O=C1N/C(=C/c2cccn2-c2ccccc2)C(=O)N1Cc1ccc(F)cc1 | 12.6µM* | -4.7%
COC(=O)c1ccc(-c2nc3ccccc3o2)cc1 | 6.6% | 2.1%
O=C(Nc1ccc2c(c1)N(C1CCCC1)C(=O)c1ccccc1S2)c1cccc(F)c1 | 7.5% | -0.6%
Cc1ccsc1-c1nc(C(N)=O)c2[nH]c(=O)n(-c3ccc(Cl)cc3)c2n1 | 10µM* | 0.1%
CCOC(=O)c1ccc(N=C2SC(C(=O)Nc3ccccc3)CC(=O)N2C)cc1 (stereo not drawn) | -3.4% | -8.6%
Cc1ccccc1-c1cc(C(=O)Nc2sc(C(=O)OC(C)C)c(C)c2C#N)c2ccccc2n1 | 10µM* | 0.2%
O=C(NC1CCCCC1)C(c1ccccc1)N(C(=O)Cc1ccsc1)c1ccccc1 (stereo not drawn) | 15.8µM* | 4.0%
COC(=O)c1ccc(NC(=O)CNC(=O)C2CCCCC2)cc1 | 0.6% | 4.8%
Cn1c(O)c(N=NC(=O)c2cc(-c3cccs3)nc3ccccc23)c2ccccc21 | 10µM* | -1.4%
COc1ccc(C(C(=O)NC2CCCC2)N(C(=O)c2snc(-c3ccc(F)cc3)c2N)c2ccc(F)cc2)cc1 (stereo not drawn) | 25.1µM* | 3.2%
COc1ccc2cc3cc(C(=O)NCc4ccco4)oc3nc2c1 | 5.6% | -8.0%
Cn1nnnc1Sc1ncnc2scc(-c3ccc(F)cc3)c12 | -2.8% | 2.3%
OCCCc1nc2ccccc2n1CCCCOc1ccccc1 | -1.4% | -5.0%
O=C(NCc1ccco1)c1sc2cc(Cl)ccc2c1Cl | 25.1µM* | ?
CC1=NN(c2ccccc2)C(=O)/C1=C/c1c(O)n(-c2ccc(F)c(Cl)c2)[nH]c1=O | -5.5% | 22.4µM*
CCN1C(=O)C2(c3ccccc31)c1c(oc3ccc(F)cc3c1=O)C(=O)N2CCCOC (stereo not drawn) | 0.9% | -3.0%
Cc1cc(Br)ccc1NC(=O)c1cc2c(=O)n(C)c3cc(Cl)ccc3c2s1 | 2.6% | -0.3%
SMILES | Cruzain inh noDet | Cruzain Triton
Cc1csc(NC(=O)CCn2c(=O)oc3ccccc32)n1 | -6.7% | -0.7%
CCOc1ccc(NC(=O)CSc2nc(C)cc(C)n2)cc1 | 1.2% | 1.5%
CCc1ccc(C(=O)c2cn(CC(=O)Nc3cccc(OC)c3)c3ccc(OC)cc3c2=O)cc1 | -24.9% | -8.5%
CC1CCN(c2ccc(/C=N\Nc3nncn3N)cc2[N+](=O)[O-])CC1 | 25.1µM* | -9.5%
CCCCOc1ccc(C(=O)Nc2onc3c2CCCC3)cc1 | -11.3% | -11.5%
COc1cc(/C=N/NC(N)=S)cc(Br)c1OCc1ccccc1F | 0.199µM* | 0.562µM*
Cc1ccc(C2=N/C(=C/c3cccs3)C(=O)N2Nc2ccccc2)cc1 | 25.1µM* | 0.8%
Cc1ccc(N2C(=O)[C@@H]3[C@H](C2=O)[C@H]2C=C(C(=O)c4ccccc4)C=CN2[C@@H]3C(=O)c2ccc(Cl)cc2)cc1 | 3.16µM* | -0.5%
COc1ccccc1N1CCN(C(=O)Cn2c(=O)nc(-c3ccccc3)c3cc(Cl)ccc32)CC1 | -3.6% | 1.4%
COc1cc(OC)c(NC(=O)NC(C)c2c(-n3cccc3)sc(C)c2C)cc1Cl (stereo not drawn) | ? | -4.1%
COc1ccc(C2CC(c3cccs3)=NN2C(=O)CSc2nc3c(cnn3-c3ccccc3)c(=O)[nH]2)cc1 (stereo not drawn) | 31.6µM* | -8.8%
Cc1ccc(NC(=O)CCC(=O)N2Cc3ccccc3Oc3ncccc32)cc1 | -7.7% | -1.8%
O=C1OCCN1C(=O)[C@H]1[C@H](c2ccc(Cl)cc2)C(c2cccc(Cl)c2)=NN1c1ccccc1 | 17.8µM* | -13.6%
CCC(C)NC(=O)CCc1c(C)nc2cc(-c3ccc(OC)cc3OC)nn2c1C (stereo not drawn) | 11.6% | 2.4%
Cc1ccc(Oc2nc3c(c(=O)n(Cc4ccccc4)c(=O)n3C)n2C)cc1C | -8.1% | -6.2%
CN1CSC2=C(C#N)C(c3cccc(OCc4ccccc4)c3)CC(=O)N2C1 (stereo not drawn) | 5.6% | -13.3%
N/C(=N/O)c1nc(N2CCCC2)nc(N(c2ccccc2)c2ccccc2)n1 | -2.5% | -11.7%
Cc1nc(SCC(=O)c2cc3ccccc3oc2=O)c(C#N)c(C)c1C(=O)Nc1ccccc1 | 12.6µM* | -6.0%
NS(=O)(=O)c1cc(Br)c(N=Nc2ccc(O)c3ncccc23)c(Br)c1 | -4.9% | 5.6%
COc1ccc(/C=C/C(=O)Nc2ccc(OC)cc2[N+](=O)[O-])cc1 | -6.8% | -1.6%
COc1cccc(CN2C(=O)N(c3ccc(C)cc3)C(=O)C2CC(=O)Nc2cc(OC)cc(OC)c2)c1 (stereo not drawn) | 26.0% | -6.0%
COC(=O)c1ccc2c(=O)n(CCc3ccc(S(N)(=O)=O)cc3)c(SCC(=O)C(C)(C)C)nc2c1 | 15.7% | -0.8%
COc1ccc2[nH]c3c(c2c1)CCn1c-3nc2ccccc2c1=O | -13.4% | 1.4%
Cc1cc(C)c(S(=O)(=O)OC[C@H]2C=CC[C@@H](CCC[C@H]3O[C@H](C(=O)OC(C)C)CC[C@@H]3C)O2)c(C)c1 | -2.8% | 1.7%
CCc1cccc(C)c1Nc1c(-c2ccccc2)nc2sccn12 | -3.2% | -11.6%
SMILES | Cruzain inh noDet | Cruzain Triton
O=C(/C=C/c1ccccc1)NC(NC(=S)Nc1cccc(Cl)c1)C(Cl)(Cl)Cl (stereo not drawn) | ? | -0.6%
O=C(Nc1nc2ccccc2n1CCN1CCCCC1)C1CCCCC1 | -5.2% | 0.7%
O=C1CCCCC(=O)N(c2ccccc2)c2ccccc21 | 6.3% | 3.9%
COc1ccc(N2CC(NC(=O)C3CCCC3)CC2=O)cc1OC (stereo not drawn) | -8.4% | 1.7%
Cc1ccc(-n2ncc(C(=O)N3CCN(C4CCCCC4)CC3)c2C2CCN(C(=O)OC(C)(C)C)CC2)cc1C | -11.6% | -2.4%
CCCCN(CCCC)CCNC(=O)Cn1nc(CC)n2c(cc3sccc32)c1=O | 27.1% | -2.1%
Cc1ccc(-c2nnn(CC(=O)N(c3cccc(O)c3)C(C(=O)NC(C)(C)C)c3cccs3)n2)o1 (stereo not drawn) | 6.5% | -7.4%
Cc1cc(NC(=O)COC(=O)c2n[nH]c3ccccc23)no1 | 2.2% | 1.5%
Cc1ccc(-c2nc(NC(=O)CSc3cc(C)c4ccccc4n3)ns2)cc1 | ? | -1.6%
Cc1cccc(Nc2nc3c(S(=O)(=O)c4ccccc4)nnn3c3ccccc23)c1 | 25.1µM* | -2.5%
CCCNC(=O)c1ccc2c(c1)N=C(C)c1c(C)ccc(C)c1S2 | 2.9% | -7.9%
Cc1ccc(/C=C/c2onc(C)c2S(=O)(=O)N2CCC(C(=O)NCc3ccc(N(C)C)cc3)CC2)cc1 | -7.1% | -0.2%
COc1ccccc1[C@@H]1C(c2cccc(C)c2)=NN(c2ccc(Br)cc2)[C@H]1C(=O)N1CCOC1=O | 10µM* | -3.2%
Cc1ccc(C(=O)CC(=O)COc2ccc(Cl)cc2C)cc1 | 11.1% | -3.8%

Compound activity from PubChem.
